For assay [1], the target named is IKZF1 (dCK*-IKZF1 fusion in HEK293FT) (UniProt Q13422). The assay can be described thus: inhibition of IKZF1 HTRF signal (DMSO = 0%, pomalidomide 10 uM = 100%); higher = lower IKZF1 protein level. The conditions noted are these: compound concentration: 5 uM, overnight (~20 h). The method in brief:
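After overnight treatment at 37 °C with 5 μM compound in single wells, HEK293FT cells (2000/well, 384-well) stably expressing an IKZF1 fusion were lysed for 30 min at room temperature. A commercial HTRF total-IKZF1 antibody kit was incubated with the lysate overnight, and the time-resolved FRET ratio at 665/620 nm was corrected for background. Data are given as percent inhibition of IKZF1 signal relative, on each plate, to vehicle and a reference degrader, set at 0% and 100% respectively.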
On the technique in general: In TR-FRET formats the signal depends on donor and acceptor labels being close together.

The subject of the next assay is HEK293FT dCK*-only. The assay can be described thus: relative growth in counter assay (no AraC = 100%, AraC + DMSO = 0%); higher = more growth rescue independent of IKZF1. The conditions noted are these: compound concentration: 5 uM; AraC concentration: 0.3 uM; overnight pretreatment + 4 days AraC. In outline:
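Counter assay in HEK293FT cells expressing dCK* alone (300/well, 384-well). Cells received 5 μM compound 2 h after seeding, then after overnight at 37 °C a nucleoside suicide substrate at 0.3 μM plus medium for 4 days. On day 5, Hoechst 33342-stained nuclei were counted by imaging. Relative growth was normalised per plate to wells without suicide substrate (100%) and substrate plus vehicle (0%).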

A further assay deals with HEK293FT dCK*-IKZF1. The assay can be described thus: relative growth recovery (pomalidomide 10 uM = 100%, DMSO = 0%); higher = more growth rescue (IKZF1 fusion degradation). The conditions noted are these: compound concentration: 5 uM; AraC concentration: 0.3 uM; overnight pretreatment + 4 days AraC. The method in brief:
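Means of duplicates from different days are given for growth recovery, normalised per plate against a reference degrader and vehicle. The reference degrader set the 100% level and vehicle the 0% level. HEK293FT cells stably expressing a deoxycytidine kinase–IKZF1 fusion (300/well, 384-well) received 5 μM compound 2 h after seeding and, after overnight at 37 °C, 0.3 μM of a nucleoside suicide substrate plus medium for 4 days. Nuclei stained with Hoechst 33342 were then counted by whole-well imaging on day 5.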

IKZF1 (dCK*-IKZF1 fusion in HEK293FT), sequence (Q13422 whole entry, looked up, the tested form may be a part): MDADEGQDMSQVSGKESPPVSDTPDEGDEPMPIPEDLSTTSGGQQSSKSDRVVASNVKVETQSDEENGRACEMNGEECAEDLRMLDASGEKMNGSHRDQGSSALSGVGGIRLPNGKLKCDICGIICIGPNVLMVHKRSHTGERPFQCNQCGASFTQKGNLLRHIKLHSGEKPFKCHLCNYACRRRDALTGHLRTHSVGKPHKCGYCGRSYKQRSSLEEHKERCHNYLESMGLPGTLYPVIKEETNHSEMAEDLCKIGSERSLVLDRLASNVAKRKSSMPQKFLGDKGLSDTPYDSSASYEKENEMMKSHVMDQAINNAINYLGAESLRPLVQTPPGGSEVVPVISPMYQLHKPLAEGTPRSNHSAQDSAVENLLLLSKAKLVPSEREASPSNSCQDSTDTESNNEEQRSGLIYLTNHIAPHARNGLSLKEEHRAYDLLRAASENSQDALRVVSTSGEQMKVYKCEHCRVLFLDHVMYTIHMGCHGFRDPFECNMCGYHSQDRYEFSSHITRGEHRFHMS

With `COc1cc2ncnc(Nc3ccc(F)c(Cl)c3)c2cc1OCCCCCOCCOCCC(=O)N[C@H](C(=O)N1C[C@H](O)C[C@H]1C(=O)NCc1ccc(-c2scnc2C)cc1)C(C)(C)C` [Gefitinib-based PROTAC 3], the “inhibition of IKZF1 HTRF signal” value in assay [1] amounted to 15.5%. In addition, the “relative growth in counter assay” value with HEK293FT dCK*-only amounted to 41.4%. The relative growth recovery in the assay on HEK293FT dCK*-IKZF1 turned out to be 55.5%.
With `Nc1ncn([C@H]2C[C@H](O)[C@@H](CO)O2)c(=O)n1` [decitabine], in assay [1], the “inhibition of IKZF1 HTRF signal” value came to 27.4%. Besides, the “relative growth in counter assay” value with HEK293FT dCK*-only is -31.5%. Further, in the assay on HEK293FT dCK*-IKZF1, the relative growth recovery is -10.8%.
For `O=C(/C=C/c1ccc2ccccc2n1)c1ccncc1`, the “inhibition of IKZF1 HTRF signal” value in assay [1] is -36.5%. In addition, in the assay on HEK293FT dCK*-only, the “relative growth in counter assay” value was -35.1%. For the same molecule, the relative growth recovery with HEK293FT dCK*-IKZF1 was -15%.
On to `Cc1ccccc1/N=N/c1ccc(NC(=O)c2ccnn2C)c(C)c1`, for which the “inhibition of IKZF1 HTRF signal” value in assay [1] is -27%. Moreover, in the assay on HEK293FT dCK*-only, the “relative growth in counter assay” value was -9.17%. Further, in the assay with HEK293FT dCK*-IKZF1, the relative growth recovery was -0.005%.
On to `CO[C@H]1/C=C/O[C@@]2(C)Oc3c(C)c(O)c4c(O)c(c(/C=N/N5CCN(C)CC5)c(O)c4c3C2=O)NC(=O)/C(C)=C\C=C\[C@H](C)[C@H](O)[C@@H](C)[C@@H](O)[C@@H](C)[C@H](OC(C)=O)[C@@H]1C`, for which the “inhibition of IKZF1 HTRF signal” value in assay [1] is 33.6%. Moreover, the “relative growth in counter assay” value in the assay on HEK293FT dCK*-only stood at 12.9%. In addition, the relative growth recovery in the assay with HEK293FT dCK*-IKZF1 was -2.5%.
Consider `Nc1cc(N2CCCCC2)nc(N)[n+]1[O-]`, for which the “inhibition of IKZF1 HTRF signal” value in assay [1] is -27.1%. Further, the “relative growth in counter assay” value with HEK293FT dCK*-only is -5.79%. Also, the relative growth recovery in the assay on HEK293FT dCK*-IKZF1 is -0.55%.
The like results for `COC(=O)C1=C(C)NC(C)=C(C(=O)OC/C=C/c2ccccc2)C1c1cccc([N+](=O)[O-])c1` (stereo not given) [Pranidipine] were, in that order, 13.9%, -3.72% and -0.3%.
`CCN(CC)CCCC(C)Nc1ccnc2cc(Cl)ccc12` (stereo not given): the “inhibition of IKZF1 HTRF signal” value in assay [1] was -24.3%. In the assay on HEK293FT dCK*-only, the “relative growth in counter assay” value is -29.9%. In the assay with HEK293FT dCK*-IKZF1, the relative growth recovery is -9.51%.
On to `O=c1n(CC2CO2)c(=O)n(CC2CO2)c(=O)n1CC1CO1` (stereo not given) [Triglycidyl isocyanurate], for which the “inhibition of IKZF1 HTRF signal” value in assay [1] came out at 30.6%. Besides, the “relative growth in counter assay” value in the assay with HEK293FT dCK*-only is -31.7%. Also, the relative growth recovery in the assay on HEK293FT dCK*-IKZF1 is -10.8%.
The matching figures for `CCCCCNC(=N)N/N=C/c1c[nH]c2ccc(OC)cc12`: -1.99%, -5.1% and -2.16%.

The record behind these values is the supplement of paper PMC12340641.
